Assay results: the supplement of paper PMC3334620
In all, about 33,000 sequences were measured (“E-score (-0.5 to 0.5)”: median about -0.0059, highest 2% from about 0.26 on). The entries come from a sample that favours the highest values as a whole.

target: T1, Cin5 (UniProt P40917); assay: PBM E-score (8-mer binding enrichment) (E-score (-0.5 to 0.5)); higher = stronger / more preferred TF binding; settings: protein concentration: 100 nM; construct: GST-full length
T1 sequence: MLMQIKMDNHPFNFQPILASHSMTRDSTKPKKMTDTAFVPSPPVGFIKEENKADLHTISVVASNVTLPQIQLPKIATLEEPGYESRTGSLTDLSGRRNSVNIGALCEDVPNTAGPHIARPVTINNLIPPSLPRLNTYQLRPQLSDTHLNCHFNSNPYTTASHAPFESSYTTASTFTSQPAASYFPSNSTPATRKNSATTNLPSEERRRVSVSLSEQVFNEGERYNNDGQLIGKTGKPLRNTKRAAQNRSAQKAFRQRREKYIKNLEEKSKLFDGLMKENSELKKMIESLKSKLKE
Summary of the method: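 GST-tagged yeast TFs (full-length or DNA-binding domain) were made by PURExpress in vitro transcription/translation and applied at about 100-200 nM to universal all-10-mer Agilent arrays. The arrays were made double-stranded by primer extension, on fresh or once-stripped slides. Bound protein was detected with fluorescent anti-GST, and scans were normalised with masliner. Each ungapped eight-base word, pooled with its reverse complement, received an E-score (modified Wilcoxon-Mann-Whitney statistic) from the Universal PBM Analysis Suite.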

Sequence	PBM E-score
TATATACA	0.187
AATTCGCT	0.325
ACATCATC	0.344
ACTGTCGG	-0.186
CAGGCAAC	-0.0103
AATTTAGA	0.0855
ACGTCAGC	0.394
CAATCTTA	0.0906
GGTAATAC	0.168
GACATACA	0.314
CCCCATAA	0.00568
ATGACGTA	0.338
CTGCAAAC	-0.149
ATCGACTG	0.101
AAGTAACT	0.186
CGTCTGAA	-0.133
CTGCTTTC	0.058
ACAGCCAG	-0.0281
GATACAAA	0.173
GCACTGCA	-0.0484
CTATAACA	-0.122
CCGAATTA	0.0794
CATAATAA	0.0985
ATGATATG	0.289
AAATCCAT	0.312

Sequence	PBM E-score
GATAACAA	0.1
ATAATTAA	0.303
ACCGCGAC	-0.104
AAAAGCTG	-0.148
TTCTCAAA	0.15
GCGATAGA	0.0484
GAGGGGGA	-0.324
GCTTATCA	0.285
GAAAAATA	0.158
ATATAATA	0.303
ATGCCCTA	-0.0594
GATGAGTA	0.152
AGACAGAT	0.277
CACAACTA	0.211
ACTAAACA	0.258
AGTGGAAA	0.0448
TATGGCCA	0.0804
ATCGATTA	0.248
AGCTGATG	0.14
GGCCCAAC	-0.0745
ATTACGTG	0.423
GCCCATCA	-0.115
GATGACAC	0.0142
CTTAGGTA	0.337
CCTGATTA	0.252

Sequence	PBM E-score
GCGTCAGC	-0.102
AATCATCC	0.227
AAACTAAG	0.185
CATCCCAA	0.0478
AATACGTG	-0.0461
CATTAGTC	0.0189
GAATATAA	0.112
ATCTCGCG	0.266
CCGCCCCA	0.109
ATTTCGAA	0.188
AGGCTTAC	0.258
CTAAGCAC	0.183
ATCCGACG	0.0285
TGACGTCA	0.425
CACGGTGG	0.0279
TACTTGCA	0.141
CATAAGCG	0.267
CTCGCAAA	-0.0438
ATGATTTA	0.268
GTTGAGTA	0.0846
CCCCGACG	-0.00202
GCGACCGA	0.0144
ATCTGGCC	-0.108
CTTACCTC	-0.0461
CACGTAAG	0.288

Sequence	PBM E-score
ATACTCAG	0.258
GTTATGCA	0.0592
GTGTAAGA	0.0309
ACAGGACG	-0.133
GTAATCTA	0.354
AAGTAATA	0.247
ACGAAGAT	0.116
AGCCTTGC	-0.0563
GTGGAGGA	-0.0744
TTAATTAA	0.183
AGATTACC	0.14
ATTGTTTC	0.275
ACTTACGA	0.207
ATTACGCA	0.25
CAGTATAA	0.284
CTACGAGC	-0.108
ATTCCGAG	0.182
GGCCAGAC	-0.24
CACGGAAA	0.224
CTTACTAC	0.202
CTTATAAA	0.154
AGATCATA	0.186
ACAGGGAT	0.0409
GTGATGTA	0.172
CCCTGTGC	-0.18

Sequence	PBM E-score
AATATGAG	0.0321
AGTCCCTA	-0.176
ACGATTGC	0.153
GCTTACTA	0.388
ACTTTTCT	0.0353
AATAATTA	0.35
GAAGCGAA	-0.0046
CACGTTGA	-0.095
ATAAAGTG	0.149
ACAGCTTA	0.195
AGCAGTGA	0.2
AAGGTATA	-0.0348
ATACAATC	0.162
CTAATCCA	0.219
AACCGTGA	-0.0786
GAATAATC	0.221
ATTAATAG	0.272
AAATGATG	0.207
GTAATTAA	0.13
GATAGCAA	0.279
GCGCATAA	0.187
CAACAGTA	0.0302
AATTACAG	0.107
CAGTAATA	0.254
ATTAATAC	0.27

Sequence	PBM E-score
AATGGCTC	0.0552
AAATATTC	0.183
AACCCAAC	0.17
AATATAGA	0.186
ATTACACG	0.0848
AATTACTA	0.212
ATCCAGAG	0.161
GAAATCAC	0.149
GCCTCCTA	-0.264
GCAGCACA	0.00715
ATTATCAG	0.119
GTATCACA	0.154
CGGTAATA	0.181
TTTATAAA	0.259
ATATTTTA	0.201
CAACGGAA	0.103
CATAAATA	0.183
GTTATATA	0.271
CATTATGA	0.13
TATAGATA	0.176
ATTACGGG	0.103
AAGTATAA	0.216
GTTAGTAA	0.111
CCATAAAC	-0.114
GTTGATTA	0.268

Sequence	PBM E-score
GTTAGGTA	0.242
AGGACCTC	-0.0477
GAAGTCCA	-0.133
AACACTCA	0.182
AAACCATT	0.045
ATGATGTG	0.145
GGGTCACC	-0.297
CAGCAGAA	-0.0607
ATGTATTA	0.233
AAAGTGAT	-0.00439
AAGCTTGC	-0.0817
ATATAACA	0.284
AACATACT	0.0533
CCGCATGA	-0.136
CTGCCCGA	-0.00627
TCTAATAA	0.0206
GGGAGCCC	-0.419
AATTACGG	0.141
AACAAAAA	0.209
ATGCGCAC	0.0881
CCGTAAGA	-0.122
GTATTAAA	0.149
